Results on 21 compounds are retold here after PubChem BioAssay.

As a reminder, the inhibition is the change of the read-out against control, counted positive when it falls.

Molecules are shown by their SMILES. A number with no mark means an inactive call. For part of these data: Entries with a potency or affinity are not part of this list. Calls of active or inactive are those of the source. Unless noted, no rule for the calls is given here.

A short description of experiment [1]: antimalarial activity against Dd2 strain (AID 2302;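 active = growth inhibition above 50% at the single 2 µM test dose, taken to imply half-maximal potency below 2 µM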;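 also: 0% = DMSO untreated growth and 100% = chloroquine plus artemisinin killed control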). Particulars: P. falciparum Dd2 in RBCs, LDH growth readout, 72 h; at 2 µM; stronger effect = higher value.
A short description of experiment [2]: human hepatoma cell viability loss – ATP luminescence, cytotoxicity control for P. falciparum antimalarial project, primary screen (AID 2303;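 active = inhibition above 50%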;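 also: 0% = DMSO wells and 100% = digitonin-killed cells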). Particulars: HepG2 viability, 24-48 h, at 10 µM, stronger effect = higher value.
The target of experiment [3] is L-lactate dehydrogenase (Plasmodium falciparum (isolate CDC / Honduras)) (UniProt Q27743). Description: PfLDH activity inhibition – cell lysate, 3D7 strain, counter-screen for P. falciparum growth inhibition project (AID 2304).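 Also: 0% = vehicle and 100% = reference inhibitor.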 Particulars: P. falciparum 3D7 crude extract, LDH APAD/NBT absorbance; at 2 µM; stronger effect = higher value.
L-lactate dehydrogenase (Plasmodium falciparum (isolate CDC / Honduras)), sequence (Q27743 whole entry, looked up): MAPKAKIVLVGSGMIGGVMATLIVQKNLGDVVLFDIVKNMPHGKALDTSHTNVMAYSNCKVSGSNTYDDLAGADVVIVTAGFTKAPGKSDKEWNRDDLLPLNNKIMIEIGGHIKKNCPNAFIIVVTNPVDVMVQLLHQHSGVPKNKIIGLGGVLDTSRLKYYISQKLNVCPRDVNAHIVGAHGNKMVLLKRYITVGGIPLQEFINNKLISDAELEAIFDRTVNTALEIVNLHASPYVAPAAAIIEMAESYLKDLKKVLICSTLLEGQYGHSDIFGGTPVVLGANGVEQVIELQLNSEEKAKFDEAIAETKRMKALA
Experiment [4] in a line: inhibition of 3D7 malaria parasite growth – strain 3D7 (AID 2306).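 Also: 0% = DMSO wells and 100% = chloroquine plus artemisinin control wells.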 Particulars: P. falciparum 3D7 erythrocytic growth, LDH absorbance, 72 h; at 2 µM; stronger effect = higher value.
Experiment [5] deals with Calcium-dependent protein kinase 1 (Plasmodium falciparum (isolate 3D7)) (UniProt P62344). Nature of the experiment: PfCDPK1 kinase inhibitors, biochemical, TCAMS library (AID 1159585; cut-off not given, nearly all actives have IC50 up to about 0.98 µM;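 also: inhibitors leave more ATP so luminescence rises with inhibition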). Particulars: recombinant PfCDPK1, Kinase-Glo ATP depletion luminescence. On the technique in general: In Kinase-Glo more light means more ATP remaining.
Calcium-dependent protein kinase 1 (Plasmodium falciparum (isolate 3D7)), sequence (P62344 whole entry, looked up): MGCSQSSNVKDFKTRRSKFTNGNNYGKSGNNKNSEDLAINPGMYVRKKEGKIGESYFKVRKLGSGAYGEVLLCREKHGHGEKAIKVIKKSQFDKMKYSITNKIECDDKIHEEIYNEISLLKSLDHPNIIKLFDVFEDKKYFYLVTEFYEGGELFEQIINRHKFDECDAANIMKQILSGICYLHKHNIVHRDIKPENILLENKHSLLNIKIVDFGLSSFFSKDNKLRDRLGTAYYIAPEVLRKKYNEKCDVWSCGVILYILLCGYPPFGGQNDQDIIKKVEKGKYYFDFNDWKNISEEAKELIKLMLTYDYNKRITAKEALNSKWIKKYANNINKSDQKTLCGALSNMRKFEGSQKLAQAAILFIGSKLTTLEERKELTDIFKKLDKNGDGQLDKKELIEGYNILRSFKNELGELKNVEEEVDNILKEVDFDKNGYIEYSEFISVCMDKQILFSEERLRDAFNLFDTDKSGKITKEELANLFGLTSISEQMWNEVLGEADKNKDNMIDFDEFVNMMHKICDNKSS
Experiment [6] concerns the target Plasmodium falciparum protein kinase 6 (PK6, PF3D7_1337100) (UniProt Q8IDW1). Nature of the experiment: PfPK6 kinase inhibitors, biochemical, TCAMS library (AID 1159586). Particulars: recombinant PfPK6, Kinase-Glo ATP depletion luminescence.
In experiment [7] the target is Protein kinase 7 (PK7), Plasmodium falciparum 3D7 (PF3D7_0213400) (UniProt Q7YTF7). Description: inhibition of Plasmodium PK7 catalytic activity – biochemical, TCAMS antimalarial set, Kinase-Glo luminescence (AID 1159587). Particulars: recombinant PfPK7, Kinase-Glo ATP depletion luminescence.
Protein kinase 7 (PK7), Plasmodium falciparum 3D7 (PF3D7_0213400), sequence (Q7YTF7 1-343): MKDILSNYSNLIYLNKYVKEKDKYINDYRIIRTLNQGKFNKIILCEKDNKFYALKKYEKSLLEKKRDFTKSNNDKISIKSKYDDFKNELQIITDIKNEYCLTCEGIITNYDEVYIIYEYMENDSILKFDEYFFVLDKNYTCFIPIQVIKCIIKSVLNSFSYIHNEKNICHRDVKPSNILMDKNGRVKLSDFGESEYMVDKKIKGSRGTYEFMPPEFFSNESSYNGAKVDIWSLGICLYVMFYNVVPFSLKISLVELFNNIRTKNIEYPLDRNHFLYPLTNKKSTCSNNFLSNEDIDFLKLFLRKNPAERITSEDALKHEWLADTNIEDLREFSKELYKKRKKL
The target of experiment [8] is Calcium-dependent protein kinase 4 (Plasmodium falciparum (isolate 3D7)) (UniProt Q8IBS5). Description: PfCDPK4 kinase inhibitors, biochemical, TCAMS library (AID 1159588; cut-off not given, nearly all actives have IC50 up to about 0.91 µM). Particulars: recombinant PfCDPK4, Kinase-Glo ATP depletion luminescence.
Calcium-dependent protein kinase 4 (Plasmodium falciparum (isolate 3D7)), sequence (Q8IBS5 whole entry, looked up): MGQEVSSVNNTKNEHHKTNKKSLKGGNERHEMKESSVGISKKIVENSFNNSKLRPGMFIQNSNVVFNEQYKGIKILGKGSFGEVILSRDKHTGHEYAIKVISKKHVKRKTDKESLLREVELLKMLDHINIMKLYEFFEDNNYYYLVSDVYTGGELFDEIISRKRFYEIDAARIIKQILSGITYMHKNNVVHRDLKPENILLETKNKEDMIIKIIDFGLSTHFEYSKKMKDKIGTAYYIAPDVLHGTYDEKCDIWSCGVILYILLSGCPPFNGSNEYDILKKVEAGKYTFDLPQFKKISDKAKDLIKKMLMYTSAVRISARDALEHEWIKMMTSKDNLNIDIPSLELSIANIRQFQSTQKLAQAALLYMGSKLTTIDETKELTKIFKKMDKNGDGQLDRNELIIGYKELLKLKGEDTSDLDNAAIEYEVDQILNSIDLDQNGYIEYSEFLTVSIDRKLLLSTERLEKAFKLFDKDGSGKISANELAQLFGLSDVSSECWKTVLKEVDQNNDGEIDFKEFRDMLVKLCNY

Plasmodium falciparum protein kinase 6 (PK6, PF3D7_1337100), sequence (Q8IDW1 1-305): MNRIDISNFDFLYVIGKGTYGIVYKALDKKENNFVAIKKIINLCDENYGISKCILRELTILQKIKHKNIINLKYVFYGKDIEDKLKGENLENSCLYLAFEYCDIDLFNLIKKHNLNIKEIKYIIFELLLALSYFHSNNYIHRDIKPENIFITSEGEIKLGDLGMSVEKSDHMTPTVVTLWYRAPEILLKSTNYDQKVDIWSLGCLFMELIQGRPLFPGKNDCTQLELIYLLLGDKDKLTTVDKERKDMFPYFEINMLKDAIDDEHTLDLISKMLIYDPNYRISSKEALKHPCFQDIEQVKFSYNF

As for `CN=C(NO)NCCN(C)C`, the growth inhibition was -5% in experiment [1] and 88% (active) in experiment [4]. The inhibition is -1% in experiment [2] and -2% in experiment [3]. Besides, the outcome in experiment [5], in experiment [6], in experiment [7] and in experiment [8] was inactive.
With `Cc1cccc2[nH]c(-c3ccc(-c4cccc(CN5CCC(CO)CC5)c4)s3)nc12`, the growth inhibition in experiment [1] was 61% (active); in experiment [4], 99% (active). Besides, the inhibition in experiment [2] is 20%; in experiment [3], -8%. In addition, the outcome in experiment [5], in experiment [6], in experiment [7] and in experiment [8] was inactive.
As to `O=C(NCc1ccc(Cl)c(Cl)c1)[C@H]1CNCCN1C(=O)c1ccccc1`, the growth inhibition is 4% in experiment [1] and 97% (active) in experiment [4]. Moreover, the inhibition is -5% in experiment [2] and 1% in experiment [3]. Besides, the result in experiment [5], in experiment [6], in experiment [7] and in experiment [8] was inactive.
Consider `CCc1ccc(NC(=O)c2ccc(CN3CCCN(CC4CCCCC4)CC3)cc2)cc1`, for which the growth inhibition in experiment [1] was 48%; in experiment [4], 96% (active). For the same compound, the inhibition in experiment [2] was 48%; in experiment [3] it was 3%. Also, the result in experiment [5], in experiment [6], in experiment [7] and in experiment [8] was inactive.
Turning to `CC(C)C[C@H](Nc1ccc(C#N)c2ccccc12)C(=O)NC(C)(C)C12CC3CC(CC(C3)C1)C2`, the growth inhibition is 30% in experiment [1] and 96% (active) in experiment [4]. For the same compound, the inhibition is 19% in experiment [2] and -1% in experiment [3]. The result in experiment [5], in experiment [6], in experiment [7] and in experiment [8] was inactive.
Regarding `CC(C)(C)c1cc(C(=O)Nc2ccc(C(=N)N)cc2)c(O)c(C(C)(C)C)c1`, the growth inhibition in experiment [1] is 88% (active); in experiment [4] it was 101% (active). Moreover, the results for the inhibition in experiment [2] and in experiment [3] were 4% and -2%, respectively. In addition, the outcome in experiment [5], in experiment [6], in experiment [7] and in experiment [8] was inactive.
For the compound `CSc1nc2nc(C)c(Cc3cccc(C(F)(F)F)c3)c(C)n2n1`, the growth inhibition is 95% (active) in experiment [1] and 98% (active) in experiment [4]. Also, the inhibition was 4% in experiment [2] and 2% in experiment [3]. The result in experiment [5], in experiment [6], in experiment [7] and in experiment [8] was inactive.
Take `NC(N)=NN=Cc1c2ccccc2c(Cl)c2cc(Cl)ccc12`: the growth inhibition in experiment [1] is 28%; in experiment [4], 97% (active). The inhibition in experiment [2] was 26%; in experiment [3] it was -3%. In addition, the outcome in experiment [5], in experiment [6], in experiment [7] and in experiment [8] was inactive.
For `Cc1cccc2[nH]c(-c3ccc(-c4ccc(CNCCN5CCNCC5)cc4)s3)nc12`, the growth inhibition was -2% in experiment [1] and 88% (active) in experiment [4]. The values for the inhibition in experiment [2] and in experiment [3] were 30% and 3%, respectively. In addition, the result in experiment [5], in experiment [6], in experiment [7] and in experiment [8] was inactive.
`CCOc1cc(C(=O)NCCCN2CCCCC2C)ccc1-c1nc2ccc(Cl)cc2[nH]1` (stereo not drawn): the growth inhibition is 0% in experiment [1] and 89% (active) in experiment [4]. Also, the values for the inhibition in experiment [2] and in experiment [3] were 2% and -2%, respectively. Besides, the result in experiment [5], in experiment [6], in experiment [7] and in experiment [8] was inactive.
With `CCCCNC[C@@H](O)[C@H](Cc1ccccc1)NC(=O)c1cc(NCC)cc(N2CCCCS2(=O)=O)c1`, the growth inhibition in experiment [1] is 98% (active); in experiment [4] it was 99% (active). For the same compound, the inhibition in experiment [2] is 11%; in experiment [3] it was 2%. For the same compound, the result in experiment [5], in experiment [6], in experiment [7] and in experiment [8] was inactive.
Regarding `COc1ccc2nc(N3CCNCC3)nc(NCCCc3ccccc3)c2c1`, the growth inhibition in experiment [1] was 43%; in experiment [4], 100% (active). Further, the inhibition in experiment [2] was 31%; in experiment [3] it was -3%. For the same compound, the outcome in experiment [5], in experiment [6], in experiment [7] and in experiment [8] was inactive.
`Clc1ccc2c(N3CCN(CCN4CCN(c5ccnc6cc(Cl)ccc56)CC4)CC3)ccnc2c1`: the growth inhibition in experiment [1] was 100% (active); in experiment [4], 99% (active). For the same compound, the inhibition in experiment [2] is 10%; in experiment [3] it was 1%. Further, the outcome in experiment [5], in experiment [6], in experiment [7] and in experiment [8] was inactive.
`Cc1ccc2nc(C)n(C3CCN(C(=O)C4(c5ccccc5)CC4)CC3)c2c1`: the growth inhibition in experiment [1] was 83% (active); in experiment [4], 100% (active). Further, the values for the inhibition in experiment [2] and in experiment [3] were 8% and 7%, respectively. Moreover, the outcome in experiment [5], in experiment [6], in experiment [7] and in experiment [8] was inactive.
Take `O=S1c2ccccc2Sc2ccccc21`: the figures for the growth inhibition in experiment [1] and in experiment [4] were -1% and 99% (active), respectively. For the same compound, the inhibition in experiment [2] is 48%; in experiment [3] it was 6%. The result in experiment [5], in experiment [6], in experiment [7] and in experiment [8] was inactive.
For the compound `O=C(/C=C/c1ccc(Cl)c(Cl)c1)NCCCCCN1CCC(NC(=O)Nc2cc(Cl)ccc2Cl)CC1`, the results for the growth inhibition in experiment [1] and in experiment [4] were 31% and 99% (active), respectively. The inhibition in experiment [2] is 99% (active); in experiment [3], 0%. The outcome in experiment [5], in experiment [6], in experiment [7] and in experiment [8] was inactive.
For the compound `CN1CCc2cc(I)c(O)cc2C1Cc1ccccc1Cl` (stereo not drawn), the figures for the growth inhibition in experiment [1] and in experiment [4] were 96% (active) and 98% (active), respectively. Moreover, the inhibition was -7% in experiment [2] and -2% in experiment [3]. Also, the result in experiment [5], in experiment [6], in experiment [7] and in experiment [8] was inactive.
With `C[C@@H]1CN(c2cnn(Cc3cccc(NC(=O)Nc4ccc(F)cc4[N+](=O)[O-])c3)c(=O)c2Cl)C[C@H](C)N1`, the growth inhibition was 13% in experiment [1] and 91% (active) in experiment [4]. The inhibition in experiment [2] is 7%; in experiment [3] it was 6%. Besides, the outcome in experiment [5], in experiment [6], in experiment [7] and in experiment [8] was inactive.
Turning to `Cc1ccc(NC(=O)NC2CCN(c3ccnc4cc(Cl)ccc34)CC2)cc1`, the growth inhibition in experiment [1] is 47%; in experiment [4], 101% (active). In addition, the inhibition in experiment [2] is 4%; in experiment [3], -2%. For the same compound, the result in experiment [5], in experiment [6], in experiment [7] and in experiment [8] was inactive.
With `COc1ccc(NC(=O)CCNc2cc(C)nc(NCCOc3ccccc3)n2)cc1`, the growth inhibition in experiment [1] is 2%; in experiment [4] it was 96% (active). The values for the inhibition in experiment [2] and in experiment [3] were 0% and -1%, respectively. Also, the result in experiment [5], in experiment [6], in experiment [7] and in experiment [8] was inactive.
Regarding `COc1ccc2nccc([C@@H](O)CN3CCC(NCCOc4cc(C(F)(F)F)ccc4F)CC3)c2c1`, the figures for the growth inhibition in experiment [1] and in experiment [4] were 83% (active) and 100% (active), respectively. Further, the inhibition was 13% in experiment [2] and 2% in experiment [3]. Further, the result in experiment [5], in experiment [6], in experiment [7] and in experiment [8] was inactive.
